Data on eight compounds can be found in PubChem BioAssay.

Activity calls are given as the source filed them.

Test [1] can be described thus: E. coli DRC41 culture turbidity changes, primary screen, E. coli filamentation inducer project, strain DRC41, OD650, 48 h (AID 1152).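 Further: E. coli MC1000 strain DRC41 lacking acrAB efflux pump and sulA.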 The following applies: E. coli DRC41 (acrAB sulA), higher = more signal, called active from +8 up or from −8 down.
The nature of test [2]: small-molecule binders of probe aLefty1, primary screen, biochemical, small-molecule microarray, 635/667 nm fluorescence (AID 1153).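 Further: score merges spot fluorescence with signal-to-noise ratio from the scanned slide images.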 Conditions: higher = more signal.
Test [3] can be described thus: PSAC antagonists in infected red cells, primary screen, cell-based, P. falciparum Indochina, OD700, 1 h (AID 1154). The following applies: P. falciparum Indochina infected RBC osmotic lysis, higher = more signal, called active from +8 up or from −8 down.
Test [4] in a line: PSAC antagonists in infected red cells, primary screen, cell-based, P. falciparum Indochina, OD700, 2 h (AID 1155).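 Further: lysis reports solute entry through the parasite surface anion channel PSAC; channel blockers reduce lysis of infected cells.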 Conditions: P. falciparum Indochina infected erythrocytes, osmotic lysis OD700; higher = more signal, called active from +8 up or from −8 down.
Test [5] is described as follows: osmotic lysis modulators in infected erythrocytes, primary screen, PSAC antagonist project, cell-based, P. falciparum Indochina, OD700, 3 h (AID 1156). The following applies: higher = more signal, called active from +8 up or from −8 down.
Test [6] in a line: PSAC antagonists in infected red cells, primary screen, cell-based, P. falciparum Indochina, OD700, 18 h (AID 1157). The following applies: P. falciparum Indochina infected erythrocytes, osmotic lysis OD700, 18 h; higher = more signal, called active from +8 up or from −8 down.
Test [7] is described as follows: modulators of S6 phosphorylation in cells, primary screen, cell-based, A549, cytoblot, luminescence, serum-stimulated (AID 1158).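 Further: serum-stimulated A549 lung adenocarcinoma cells; signal is phosphorylated S6 detected by cytoblot immunostaining with HRP secondary.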 The following applies: A549 phospho-S6 cytoblot, 5 h, higher = more signal.
Test [8] addresses NADPH oxidase 2 (Homo sapiens) (UniProt P04839). Description: NOX2-dependent H2O2 signal modulators, primary screen, NOX inhibitor project, cell-based, HEK293-NOX2, PMA-stimulated, Amplex Red fluorescence (AID 1159). Further: test concentration not given here. Conditions: 45 min, higher = more signal, called active from +8 up or from −8 down.
Test [9] concerns the target NADPH oxidase 4 (Homo sapiens) (UniProt Q9NPH5). Description: NOX4-dependent H2O2 signal modulators, primary screen, NOX inhibitor project, cell-based, HEK293-NOX4, tetracycline-induced, Amplex Red fluorescence (AID 1160). The following applies: 45 min, higher = more signal, called active from +8 up or from −8 down.
Test [10] deals with NADPH oxidase 5 (Homo sapiens) (UniProt Q96PH1). Put plainly: NOX5-dependent H2O2 signal modulators, primary screen, NOX inhibitor project, cell-based, HEK293-NOX5, Amplex Red fluorescence (AID 1161). The following applies: HEK293-NOX5, ionomycin, 45 min, higher = more signal.
The nature of test [11]: A549 cell viability effects, profiling panel, calcein-AM fluorescence, 48 h, basal (AID 1162). Further: test concentration not given here. Conditions: higher = more signal.
Test [12] is described as follows: adipocyte viability effects, profiling panel, cell-based, 3T3-L1 adipocytes, calcein-AM fluorescence, 48 h, basal (AID 1163). Further: test concentration not given here. Conditions: 3T3-L1 adipocytes viability, higher = more signal.
Test [13] can be described thus: HepG2 cell viability effects, profiling panel, calcein-AM fluorescence, 48 h, basal (AID 1164). Further: test concentration not given here. Conditions: higher = more signal.
The nature of test [14]: MM1S cell viability effects, profiling panel, calcein-AM fluorescence, 48 h, basal (AID 1165).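 Further: viability of MM1S multiple myeloma cells under basal unstimulated conditions; test concentration not given here.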 Conditions: higher = more signal.
Test [15] can be described thus: basal RPMI8226 viability, no added stimulus, profiling panel, cell-based, calcein-AM fluorescence, 48 h, PK04 Diversity Set (AID 1166).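 Further: cells grown under basal conditions without added stimulus; test concentration not given here.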 Conditions: RPMI8226 myeloma viability, higher = more signal.
The nature of test [16]: basal HepG2 mitochondrial membrane potential changes, profiling panel, cell-based, JC-1 fluorescence, 24 h, 100 nL compound (AID 1167). Further: test concentration not given here. Conditions: higher = more signal.
Test [17] in a line: basal 3T3-L1 adipocyte mitochondrial potential changes, profiling panel, cell-based, JC-1 fluorescence, 3T3-L1 adipocytes, 24 h, 100 nL compound (AID 1168). Further: test concentration not given here. The following applies: JC-1 mitochondrial fluorescence, higher = more signal, called active from +8 up or from −8 down.
Test [18] is described as follows: basal RPMI8226 mitochondrial membrane potential changes, profiling panel, cell-based, JC-1 fluorescence, 24 h, 100 nL compound (AID 1169). Further: test concentration not given here. The following applies: RPMI8226 myeloma, JC-1 mitochondrial potential fluorescence, higher = more signal.
Test [19] can be described thus: basal MM1S mitochondrial membrane potential changes, profiling panel, cell-based, JC-1 fluorescence, 24 h, 100 nL compound (AID 1170). Further: test concentration not given here. Conditions: higher = more signal.
Test [20] in a line: A549 lung cancer cell viability effects, profiling panel, resazurin fluorescence, 24 h, PK04 Diversity Set (AID 1171). Further: test concentration not given here. Conditions: higher = more signal, called active from +8 up or from −8 down.

Chain of NADPH oxidase 4 (Homo sapiens) (Q9NPH5 whole entry, looked up): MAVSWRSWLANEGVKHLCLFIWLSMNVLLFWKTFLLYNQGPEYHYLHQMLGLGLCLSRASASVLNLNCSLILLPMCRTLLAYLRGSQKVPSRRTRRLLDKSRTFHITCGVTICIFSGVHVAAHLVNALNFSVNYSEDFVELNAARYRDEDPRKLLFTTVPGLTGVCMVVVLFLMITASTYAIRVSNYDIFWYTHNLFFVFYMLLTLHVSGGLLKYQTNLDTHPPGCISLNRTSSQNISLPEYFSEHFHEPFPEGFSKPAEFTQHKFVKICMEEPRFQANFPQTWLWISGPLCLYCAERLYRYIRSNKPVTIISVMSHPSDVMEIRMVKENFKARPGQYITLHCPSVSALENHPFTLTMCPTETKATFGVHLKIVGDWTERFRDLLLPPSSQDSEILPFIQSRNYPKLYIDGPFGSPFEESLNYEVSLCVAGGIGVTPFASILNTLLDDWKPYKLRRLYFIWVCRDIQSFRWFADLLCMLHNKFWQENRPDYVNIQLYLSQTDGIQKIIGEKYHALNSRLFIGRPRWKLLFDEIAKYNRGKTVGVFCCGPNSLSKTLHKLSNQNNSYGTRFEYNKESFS
Chain of NADPH oxidase 2 (Homo sapiens) (P04839 whole entry, looked up): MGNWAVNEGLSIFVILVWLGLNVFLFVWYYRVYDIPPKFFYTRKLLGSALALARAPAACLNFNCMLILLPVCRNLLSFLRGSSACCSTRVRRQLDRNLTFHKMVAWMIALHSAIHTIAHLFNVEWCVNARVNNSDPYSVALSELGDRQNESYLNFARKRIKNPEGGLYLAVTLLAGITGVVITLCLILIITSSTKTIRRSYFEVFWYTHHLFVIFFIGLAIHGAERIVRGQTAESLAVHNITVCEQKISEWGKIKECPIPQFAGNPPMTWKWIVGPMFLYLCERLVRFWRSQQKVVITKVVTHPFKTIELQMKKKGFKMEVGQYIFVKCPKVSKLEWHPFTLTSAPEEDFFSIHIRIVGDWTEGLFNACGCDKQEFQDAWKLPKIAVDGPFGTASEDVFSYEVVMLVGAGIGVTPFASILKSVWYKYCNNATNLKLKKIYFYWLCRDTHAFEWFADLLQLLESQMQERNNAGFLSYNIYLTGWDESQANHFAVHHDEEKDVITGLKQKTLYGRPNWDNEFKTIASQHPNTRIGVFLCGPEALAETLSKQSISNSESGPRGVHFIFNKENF
Chain of NADPH oxidase 5 (Homo sapiens) (Q96PH1 whole entry, looked up): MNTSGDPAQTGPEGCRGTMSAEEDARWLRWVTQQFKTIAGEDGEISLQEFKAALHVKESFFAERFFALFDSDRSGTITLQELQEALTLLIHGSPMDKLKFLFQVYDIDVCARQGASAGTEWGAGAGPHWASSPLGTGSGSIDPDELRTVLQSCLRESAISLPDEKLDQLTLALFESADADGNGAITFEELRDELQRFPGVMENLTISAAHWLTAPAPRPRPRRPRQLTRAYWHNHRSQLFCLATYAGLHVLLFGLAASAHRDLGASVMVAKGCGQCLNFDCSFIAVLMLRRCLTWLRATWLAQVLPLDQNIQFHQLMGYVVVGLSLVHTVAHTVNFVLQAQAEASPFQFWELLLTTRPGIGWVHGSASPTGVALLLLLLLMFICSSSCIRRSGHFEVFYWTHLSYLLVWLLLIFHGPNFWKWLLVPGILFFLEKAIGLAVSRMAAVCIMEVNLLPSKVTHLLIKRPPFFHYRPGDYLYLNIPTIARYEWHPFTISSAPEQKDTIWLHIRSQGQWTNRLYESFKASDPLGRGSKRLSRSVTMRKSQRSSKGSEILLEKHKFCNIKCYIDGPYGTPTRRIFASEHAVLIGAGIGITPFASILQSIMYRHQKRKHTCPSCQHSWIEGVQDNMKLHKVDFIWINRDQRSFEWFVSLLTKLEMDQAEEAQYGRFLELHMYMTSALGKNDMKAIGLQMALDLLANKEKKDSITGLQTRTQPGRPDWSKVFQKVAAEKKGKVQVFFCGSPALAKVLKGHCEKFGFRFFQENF

Turning to `O=C1C2=CC[C@H]3C(=O)N(c4cccc(Oc5ccccc5)c4)C(=O)[C@H]3[C@H]2[C@H](O)[C@@H]2O[C@H]12`, the z-score in test [1] was -0.462 (inactive); in test [3], -0.0001 (inactive); in test [4], -0.295 (inactive); in test [5], -0.081 (inactive); in [6], 0.157 (inactive); in [7], -0.194. The z-score in [8] was 0.042 (inactive); in test [9], 0.605 (inactive); in test [10], 0.4; in test [11], -1.07; in test [12], -0.0208; in [13], -3.98. Also, the z-score in test [14] was -3.09; in test [15] it was -3.84; in test [16], -0.778; in test [17], -0.298 (inactive); in [18], -1.05; in test [19] it was -3.02. In addition, the z-score in test [20] was -1.35 (inactive). Further, in test [2], the composite z-score is -0.103.

As to `CC(CCN1CCCCc2nc(C)c(C)cc21)=NO[C@@H](C)c1cn([C@H](CO)Cc2ccccc2)nn1`, the z-score in test [1] is 0.72 (inactive); in test [3], 2.04 (inactive); in [4], 0.32 (inactive); in test [5], 0.729 (inactive); in test [6], 0.367 (inactive); in test [7] it was -0.11. Further, the z-score in test [8] was -2.09 (inactive); in test [9] it was -0.106 (inactive); in [10], -0.199; in test [11] it was 0.455; in [12], -0.374; in test [13], 0.0163. In addition, the z-score was 0.313 in test [14]; 0.307 in [15]; -1.33 in test [16]; -0.151 (inactive) in test [17]; 0.878 in test [18]; -0.859 in [19]. In [20], the z-score is -0.32 (inactive). The compound further showed a composite z-score in test [2] of 0.0618.

Turning to `CCOC(=O)[C@H](Cc1ccccc1)NC(=O)CCC1CC(OC(=O)NCCc2ccc(F)cc2)CC2(CCCC(COC(=O)NCc3ccccc3)O2)O1` (stereo not given in full), the z-score in test [1] was -0.713 (inactive); in [3] it was -0.623 (inactive); in test [4], -0.567 (inactive); in test [5] it was -0.857 (inactive); in [6], -0.144 (inactive); in test [7], 0.0765. The z-score in test [8] was -0.0815 (inactive); in [9], 1.21 (inactive); in [10] it was 0.616; in [11], 0.199; in test [12], -0.765; in test [13], -0.12. Also, the z-score in test [14] was 0.399; in test [15], -0.816; in test [16], 0.968; in [17] it was 0.509 (inactive); in test [18], -0.191; in [19] it was -0.266. For the same compound, the z-score in test [20] is 0.56 (inactive). For the same compound, the composite z-score in [2] was -0.152.

In the case of `CC(C)C[C@H](NC(=O)CCC1CC(OC(=O)NCc2cccc3ccccc23)CC2(CCCC(COC(=O)NCc3ccccc3)O2)O1)C(=O)NCC(c1ccccc1)c1ccccc1` (stereo not given in full), the z-score in test [1] is 0.576 (inactive); in test [3] it was 8.07 (active); in test [4], 1.33 (inactive); in test [5], -1.22 (inactive); in [6] it was 0.688 (inactive); in test [7], -0.71. Besides, the z-score is 0.871 (inactive) in test [8]; 0.194 (inactive) in test [9]; -0.0969 in test [10]; -0.375 in test [11]; 0.111 in test [12]; -0.429 in [13]. Moreover, the z-score in test [14] was -3.53; in test [15], -0.971; in test [16], -0.341; in test [17], 0.922 (inactive); in [18], -0.802; in [19] it was -0.715. In addition, the z-score in [20] is 0.337 (inactive). Besides, the composite z-score in [2] is -0.29.

For `COC(=O)[C@H](C)NC(=O)CCC1CC(OC(=O)NCCc2ccc(F)cc2)CC2(CCCC(COC(=O)NCc3cccc(C(F)(F)F)c3)O2)O1` (stereo not given in full), the z-score in test [1] is 0.419 (inactive); in test [3], 9.11 (active); in [4] it was 0.445 (inactive); in test [5], -0.45 (inactive); in [6] it was 0.125 (inactive); in [7], -0.416. The z-score is 1.23 (inactive) in test [8]; -1.65 (inactive) in test [9]; -1.14 in test [10]; -0.925 in test [11]; 0.704 in [12]; -1.69 in [13]. Also, the z-score in test [14] is -3.48; in test [15] it was -0.416; in [16], -0.15; in [17], -0.835 (inactive); in [18] it was 0.54; in test [19], 0.533. The z-score in test [20] was -0.0257 (inactive). For the same compound, in [2], the composite z-score is -0.181.

Take `CO[C@@H]1COC(=O)[C@@H](C)COC(=O)[C@@H](C)NC(=O)CC=C[C@@H]1C`: the z-score is -0.294 (inactive) in test [1]; -1.15 (inactive) in [3]; -1.26 (inactive) in [4]; 0.645 (inactive) in [5]; -0.858 (inactive) in [6]; 1 in test [7]. Also, the z-score in test [8] was -0.675 (inactive); in [9], -2.43 (inactive); in [10], -2.91; in test [11], -0.448; in test [12], 1.25; in [13], -1.45. Besides, the z-score in [14] is -0.539; in [15], -1.86; in test [16] it was 0.2; in test [17] it was -0.189 (inactive); in test [18], 0.0701; in [19], -1.48. Moreover, the z-score in test [20] is 0.512 (inactive). The composite z-score in test [2] amounted to 0.682.

With `CCOC(=O)[C@H](CC(C)C)NC(=O)CCC1CC(OC(=O)NCc2cccc3ccccc23)CC2(CCCC(COC(=O)NCc3ccncc3)O2)O1` (stereo not given in full), the z-score in [1] is 0.432 (inactive); in [3], 7.59 (inactive); in test [4] it was 1.02 (inactive); in test [5], -0.416 (inactive); in test [6], 0.42 (inactive); in test [7], 0.351. Also, the z-score in [8] was 0.402 (inactive); in test [9], 0.142 (inactive); in test [10] it was 0.365; in test [11], 0.357; in [12] it was -0.0315; in test [13] it was -0.215. For the same compound, the z-score in test [14] is -3.43; in test [15], -1.8; in test [16] it was 0.991; in test [17], 0.666 (inactive); in test [18], -0.12; in test [19], -1.14. Further, the z-score in test [20] was 0.645 (inactive). Further, in [2], the composite z-score is -0.142.

`CCOC(=O)C1=NO[C@@]2(C=C(Br)C3(OCCCO3)[C@H]3O[C@H]32)C1`: the z-score in test [1] is 0.721 (inactive); in test [3] it was 0.123 (inactive); in test [4], 0.105 (inactive); in test [5] it was 0.157 (inactive); in [6] it was -0.218 (inactive); in [7], -0.235. For the same compound, the z-score was 0.925 (inactive) in test [8]; -0.373 (inactive) in test [9]; 0.43 in [10]; -0.433 in test [11]; 0.672 in [12]; 0.0307 in test [13]. Further, the z-score in test [14] was 0.777; in test [15], -0.468; in [16], 0.448; in [17], 0.139 (inactive); in test [18], -0.723; in test [19], 0.308. The z-score in test [20] was -0.542 (inactive). Besides, the composite z-score in [2] is 0.026.
